Drawing on PubChem BioAssay, this text covers composite z-score, composite Z-score and z-score for eight compounds.

Molecules are shown by their SMILES. Activity calls are given as the source filed them.

Assay [1] deals with Albumin (Bos taurus) (UniProt P02769). The assay is described as follows: bovine serum albumin binders on microarray, profiling panel, artefact control for SMM control protein annotation, biochemical, small-molecule microarray, Alexa647 label, 635/667 nm fluorescence (AID 1118).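 Further: score merges 667 nm emission intensity and signal-to-noise per printed compound spot.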 Particulars: BSA-A647 binding, fluorescence 635 nm, higher = more signal.
Sequence of Albumin (Bos taurus) (P02769 whole entry, looked up): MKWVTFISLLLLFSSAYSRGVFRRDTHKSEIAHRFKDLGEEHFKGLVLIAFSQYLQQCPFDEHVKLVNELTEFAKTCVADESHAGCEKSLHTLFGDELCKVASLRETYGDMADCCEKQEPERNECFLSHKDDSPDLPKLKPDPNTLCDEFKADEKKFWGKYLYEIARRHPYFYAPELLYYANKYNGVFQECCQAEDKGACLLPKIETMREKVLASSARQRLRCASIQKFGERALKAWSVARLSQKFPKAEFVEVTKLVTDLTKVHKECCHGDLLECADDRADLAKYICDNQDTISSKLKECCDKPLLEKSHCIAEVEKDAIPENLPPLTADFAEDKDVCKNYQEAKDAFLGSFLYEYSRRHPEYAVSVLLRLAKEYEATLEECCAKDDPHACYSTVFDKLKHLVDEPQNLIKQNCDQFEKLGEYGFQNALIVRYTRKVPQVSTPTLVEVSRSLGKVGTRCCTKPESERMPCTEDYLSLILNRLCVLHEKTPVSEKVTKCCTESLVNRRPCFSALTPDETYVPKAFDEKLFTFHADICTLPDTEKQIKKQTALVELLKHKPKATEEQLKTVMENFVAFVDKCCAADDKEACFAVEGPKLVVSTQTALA
Assay [2] can be described thus: small-molecule microarray binders of probe aXIP, primary screen, biochemical, NeuroSMM set, 635/667 nm fluorescence (AID 1119).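 Further: probe is the protein aXip251-270 applied at 1 µg/mL to compound-printed slides; binding of probe to printed compounds measured as 667 nm fluorescence plus signal to noise.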 The settings on record: higher = more signal, called active from +8 up or from −8 down.
Assay [3] is described as follows: small-molecule binders of probe aNOTCH3, primary screen, biochemical, small-molecule microarray, 635/667 nm fluorescence (AID 1120).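 Further: probe is a biotin-tagged antibody raised against NOTCH3 rather than NOTCH3 protein; score merges spot fluorescence near 667 nm with spot signal to noise.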 The settings on record: higher = more signal.
Assay [4] is described as follows: small-molecule binders of probe aNOTCH2, primary screen, biochemical, small-molecule microarray, 635/667 nm fluorescence (AID 1121).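 Further: score merges feature fluorescence read at 667 nm with its signal to noise.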 The settings on record: higher = more signal.
Assay [5] has as its target Carbonic anhydrase 2 (Homo sapiens) (UniProt P00918). As to the kind of experiment: CAII small-molecule binders, profiling panel, biochemical, small-molecule microarray, Alexa647-labelled CAII (AID 1122). Particulars: CAII-A647 binding fluorescence, higher = more signal.
The nature of assay [6]: COS7 lysate on small-molecule microarray, probe aHis, 635 nm (AID 1123).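 Further: z-score combines 667nm fluorescence intensity with signal-to-noise per printed compound spot.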 Particulars: COS7 cell lysate, fluorescence, higher = more signal.
Assay [7] in a line: compound binding in COS7 lysate, probe aLAP1, primary screen, cell lysate, small-molecule microarray (AID 1124).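 Further: lysate comes from COS7 cells expressing LAP1 and is applied at 0.3 µg/mL; score merges spot fluorescence near 667 nm with signal-to-noise over triplicate slides.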 Particulars: probe aLAP1, fluorescence, higher = more signal.
The test system of assay [8] is Sam68 (KHDRBS1). As to the kind of experiment: Sam68 small-molecule binders, primary screen, biochemical, small-molecule microarray, 635 nm fluorescence (AID 1125).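 Further: score merges 667 nm channel intensity with signal to noise over triplicate slides.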 The settings on record: small-molecule microarray binding, higher = more signal.
Assay [9] deals with Chordin-like protein 2 (CHRDL2). As to the kind of experiment: CHRDL2 small-molecule binders, primary screen, biochemical, small-molecule microarray, 635 nm fluorescence (AID 1126).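 Further: printed compound slides probed with Chrdl2 protein at 4 µg/mL for 1 h at 4 C; score merges 667 nm emission intensity with signal to noise over three replicate slides.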 The settings on record: small-molecule microarray binding, fluorescence 635 nm; higher = more signal.
Assay [10] deals with Concanavalin-A (Canavalia ensiformis) (UniProt P02866). The assay is described as follows: ConA small-molecule binders, primary screen, artefact control for SMM control protein annotation, biochemical, small-molecule microarray, Alexa647 label, 635 nm (AID 1127).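 Further: z combines 667 nm emission intensity with signal-to-noise across three replicate slides.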 Particulars: ConA-A647 binding fluorescence, higher = more signal.
Sequence of Concanavalin-A (Canavalia ensiformis) (P02866 whole entry, looked up): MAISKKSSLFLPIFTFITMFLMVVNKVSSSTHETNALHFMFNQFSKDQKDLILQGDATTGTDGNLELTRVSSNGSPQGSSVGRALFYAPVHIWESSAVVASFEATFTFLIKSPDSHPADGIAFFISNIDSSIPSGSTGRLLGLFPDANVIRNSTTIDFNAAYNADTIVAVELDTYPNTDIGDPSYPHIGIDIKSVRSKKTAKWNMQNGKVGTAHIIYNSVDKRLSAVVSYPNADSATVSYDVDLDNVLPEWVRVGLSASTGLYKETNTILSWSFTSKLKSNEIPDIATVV
A short description of assay [11]: anti-His antibody binders, primary screen, artefact control for SMM control protein annotation, biochemical, small-molecule microarray, 635 nm fluorescence (AID 1128).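 Further: score merges feature fluorescence with signal-to-noise for each printed compound spot.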 The settings on record: anti-His Alexa647 antibody binding, higher = more signal.
The subject of assay [12] is Human papillomavirus type 1a E7 protein (residues 1-88). As to the kind of experiment: HPV1a E7 small-molecule binders, primary screen, biochemical, small-molecule microarray, residues 1-88, 635 nm (AID 1129). The settings on record: small-molecule microarray binding, fluorescence 635 nm; higher = more signal.
Assay [13] has as its target Focal adhesion kinase 1 (Homo sapiens) (UniProt Q05397). The assay is described as follows: small-molecule microarray binders of FAK, primary screen, biochemical, 635/667 nm fluorescence, BSA, DTT (AID 1130).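 Further: composite of spot emission at 667 nm and signal to noise over triplicate slides.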 Particulars: PTK2 binding, 635 nm fluorescence, higher = more signal.
The test system of assay [14] is Fibrinogen (Alexa647-labelled). As to the kind of experiment: fibrinogen binders on compound microarrays, profiling panel, artefact control for SMM control-protein annotation, biochemical, small-molecule microarray, 635/667 nm fluorescence (AID 1131).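 Further: z-score merges 667 nm fluorescence with per-spot signal-to-noise over triplicate slides.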 Particulars: fibrinogen-A647 binding fluorescence, higher = more signal.
For assay [15], the target named is Follistatin (Homo sapiens) (UniProt P19883). As to the kind of experiment: follistatin binders on small-molecule microarrays, primary screen, biochemical, small-molecule microarray, 635/667 nm fluorescence (AID 1132). Particulars: FST binding, 635 nm fluorescence, higher = more signal.
Sequence of Follistatin (Homo sapiens) (P19883 whole entry, looked up): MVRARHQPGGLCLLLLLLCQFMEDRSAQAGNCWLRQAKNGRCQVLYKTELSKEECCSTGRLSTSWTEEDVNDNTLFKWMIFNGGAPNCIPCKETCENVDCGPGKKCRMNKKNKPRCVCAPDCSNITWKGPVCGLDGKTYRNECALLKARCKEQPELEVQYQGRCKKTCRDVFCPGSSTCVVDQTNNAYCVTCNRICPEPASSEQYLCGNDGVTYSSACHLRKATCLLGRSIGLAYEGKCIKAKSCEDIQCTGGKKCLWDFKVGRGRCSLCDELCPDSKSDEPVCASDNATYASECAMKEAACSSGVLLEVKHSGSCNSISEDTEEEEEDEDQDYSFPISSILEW
Assay [16] concerns the target Fibroblast growth factor 2 (Homo sapiens) (UniProt P09038). As to the kind of experiment: FGF2 binders on small-molecule microarrays, primary screen, biochemical, small-molecule microarray, 635/667 nm fluorescence (AID 1133). The settings on record: small-molecule microarray binding, FGF2, fluorescence 635/667; higher = more signal.
Assay [17] can be described thus: mitochondrial membrane potential change in A549 cells, profiling panel, cell-based, JC-1 fluorescence, basal, 24 h, 100 nL (AID 1138).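 Further: A549 lung adenocarcinoma cells under basal conditions with no added stimulus; test concentration not given here.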 The settings on record: higher = more signal.
Assay [18] concerns Lefty1. The assay is described as follows: Lefty1 binders on small-molecule microarrays, primary screen, biochemical, small-molecule microarray, 635/667 nm fluorescence (AID 1139). The settings on record: small-molecule microarray binding, fluorescence 635/667; higher = more signal.
Assay [19] relates to wheat germ agglutinin (Triticum aestivum), Alexa647-labelled. As to the kind of experiment: wheat germ agglutinin binders on compound microarrays, profiling panel, artefact control for SMM control-protein annotation, biochemical, small-molecule microarray, 635/667 nm fluorescence (AID 1140).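 Further: score merges 667 nm feature emission with signal to noise over triplicate slides.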 The settings on record: WGA-A647 binding, 635 nm fluorescence, higher = more signal.
For assay [20], the target named is Luciferin 4-monooxygenase (Photinus pyralis) (UniProt P08659). The assay is described as follows: firefly luciferase enzyme inhibitors, primary screen, biochemical, luminescence, purified enzyme, 2006 set (AID 1141).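 Further: cell-free assay with purified firefly luciferase at 100 ng per well in PBS; test concentration not given here.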 The settings on record: SteadyGlo luminescence, 30 min, higher = more signal, called active from +8 up or from −8 down.
Sequence of Luciferin 4-monooxygenase (Photinus pyralis) (P08659 whole entry, looked up): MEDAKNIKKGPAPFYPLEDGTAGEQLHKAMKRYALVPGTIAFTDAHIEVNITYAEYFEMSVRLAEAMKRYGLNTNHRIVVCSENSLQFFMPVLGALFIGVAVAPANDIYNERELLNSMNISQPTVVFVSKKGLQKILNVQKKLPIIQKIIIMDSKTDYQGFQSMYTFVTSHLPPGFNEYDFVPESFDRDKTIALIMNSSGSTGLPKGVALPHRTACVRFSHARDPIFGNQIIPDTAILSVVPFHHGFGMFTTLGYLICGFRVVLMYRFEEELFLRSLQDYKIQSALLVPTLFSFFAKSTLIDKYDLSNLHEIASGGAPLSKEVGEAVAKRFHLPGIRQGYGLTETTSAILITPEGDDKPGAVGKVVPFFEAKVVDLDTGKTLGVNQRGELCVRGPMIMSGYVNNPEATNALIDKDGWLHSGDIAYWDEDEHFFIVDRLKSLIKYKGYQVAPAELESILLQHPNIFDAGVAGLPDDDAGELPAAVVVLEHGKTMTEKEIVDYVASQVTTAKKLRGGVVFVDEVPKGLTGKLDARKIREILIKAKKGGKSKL

Sequence of Focal adhesion kinase 1 (Homo sapiens) (Q05397 whole entry, looked up): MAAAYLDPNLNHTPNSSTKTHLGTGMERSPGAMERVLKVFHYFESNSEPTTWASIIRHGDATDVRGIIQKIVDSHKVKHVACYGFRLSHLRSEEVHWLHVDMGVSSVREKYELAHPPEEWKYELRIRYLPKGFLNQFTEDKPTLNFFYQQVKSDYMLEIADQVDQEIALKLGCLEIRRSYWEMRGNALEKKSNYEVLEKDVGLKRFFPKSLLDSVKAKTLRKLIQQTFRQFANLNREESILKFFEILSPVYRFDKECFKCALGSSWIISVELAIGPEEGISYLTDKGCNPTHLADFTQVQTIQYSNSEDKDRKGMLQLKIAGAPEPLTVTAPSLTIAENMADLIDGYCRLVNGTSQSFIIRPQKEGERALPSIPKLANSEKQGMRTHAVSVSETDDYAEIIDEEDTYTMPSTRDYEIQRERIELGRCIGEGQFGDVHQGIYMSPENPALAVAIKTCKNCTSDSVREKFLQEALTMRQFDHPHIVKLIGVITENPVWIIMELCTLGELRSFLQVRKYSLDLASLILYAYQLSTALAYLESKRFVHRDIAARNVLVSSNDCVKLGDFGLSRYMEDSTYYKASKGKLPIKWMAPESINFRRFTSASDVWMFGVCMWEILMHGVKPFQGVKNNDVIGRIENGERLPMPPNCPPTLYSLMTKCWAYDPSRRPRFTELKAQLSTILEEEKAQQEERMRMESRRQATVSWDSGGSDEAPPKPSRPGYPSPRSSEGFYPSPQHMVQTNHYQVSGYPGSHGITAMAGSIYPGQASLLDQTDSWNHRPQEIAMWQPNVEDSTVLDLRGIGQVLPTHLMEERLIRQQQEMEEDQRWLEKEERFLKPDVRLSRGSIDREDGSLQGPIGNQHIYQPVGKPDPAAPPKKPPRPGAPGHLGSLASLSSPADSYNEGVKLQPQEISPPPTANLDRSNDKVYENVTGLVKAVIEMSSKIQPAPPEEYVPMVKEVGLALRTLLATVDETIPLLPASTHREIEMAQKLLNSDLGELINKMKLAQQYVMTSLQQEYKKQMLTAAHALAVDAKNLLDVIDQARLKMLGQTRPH
Sequence of Fibroblast growth factor 2 (Homo sapiens) (P09038 whole entry, looked up): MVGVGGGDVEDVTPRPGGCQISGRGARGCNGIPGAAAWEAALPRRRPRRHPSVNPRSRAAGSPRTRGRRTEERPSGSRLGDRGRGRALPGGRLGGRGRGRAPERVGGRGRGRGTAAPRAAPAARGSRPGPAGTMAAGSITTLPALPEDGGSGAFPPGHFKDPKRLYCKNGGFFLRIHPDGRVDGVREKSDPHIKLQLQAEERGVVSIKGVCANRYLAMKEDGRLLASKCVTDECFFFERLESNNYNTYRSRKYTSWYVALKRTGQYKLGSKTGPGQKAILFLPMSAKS

Regarding `Cc1ccc(S[C@]2(C(=O)NCC(F)(F)F)CC(=O)N(Cc3cc(C(F)(F)F)cc(C(F)(F)F)c3)[C@@H]2c2ccc(CO)cc2I)cc1`, the composite z-score was 0.803 in [1]; -0.291 in [3]; -0.164 in assay [4]; 0.14 in assay [5]; 0.869 in assay [6]; -0.0008 in assay [7]. The composite z-score in [8] was -1.47; in [9] it was -1.54; in assay [10], -0.41; in [11], 0.214; in assay [12], -0.698; in [13], -0.301. Further, the composite z-score in assay [14] was -0.994; in assay [15], -0.887; in [16], -0.91; in assay [18] it was -0.708; in assay [19], -0.314. Moreover, in assay [2], the composite Z-score was 0.439 (inactive). The z-score in assay [17] was -1.01; in assay [20], 1.5 (inactive).

For the compound `C=C(COC)/C(=C/C[C@H](OC(=O)c1ccncc1)c1ccc(CO)o1)c1cnc2ccccc2c1`, the composite z-score in [1] is -0.0377; in [3], 0.0282; in assay [4] it was -0.123; in assay [5], 0.915; in assay [6] it was 1.04; in assay [7], 1.12. Further, the composite z-score in assay [8] worked out at 1.27; in assay [9], 0.766; in assay [10], 1.08; in assay [11], 0.283; in [12], 1.15; in assay [13], 0.382. Moreover, the composite z-score in assay [14] was 0.271; in [15] it was 1.25; in assay [16] it was 0.222; in assay [18] it was 1.57; in [19], 0.734. Moreover, the composite Z-score in assay [2] was 0.99 (inactive). The z-score in assay [17] is 0.818; in assay [20] it was -1.72 (inactive).

On to `COCC(=C=CC[C@H](O)c1ccc(CO)o1)CCO`, for which the composite z-score in assay [1] is 0.0697; in [3], 0.0066; in assay [4], -0.14; in [5], 0.748; in assay [6], 1.27; in [7] it was -0.0497. Besides, the composite z-score turned out to be 0.601 in assay [8]; 0.0549 in assay [9]; 0.494 in [10]; 1.28 in [11]; 0.58 in assay [12]; 0.646 in [13]. Also, the composite z-score in assay [14] worked out at 0.501; in assay [15], 1.3; in assay [16], 1.14; in [18], 0.915; in [19] it was 0.277. Besides, the composite Z-score in assay [2] is 0.701 (inactive). In addition, the z-score in assay [17] was 0.0889; in assay [20] it was -0.561 (inactive).

As to `CCCC=C(CCC)[C@@H](NP(=O)(c1ccccc1)c1ccccc1)c1ccc(-c2ccccc2)cc1`, the composite z-score was determined as 0.91 in [1]; 0.36 in assay [3]; 0.0117 in assay [4]; 0.561 in assay [5]; 2.52 in assay [6]; 0.272 in assay [7]. Also, the composite z-score in [8] is 1.34; in assay [9], -0.465; in assay [10] it was 1.09; in assay [11] it was 0.809; in assay [12], 1.21; in assay [13], 0.332. The composite z-score in assay [14] was 0.997; in [15] it was 1.11; in assay [16] it was -0.0567; in assay [18] it was 0.38; in assay [19] it was 1.25. In [2], the composite Z-score is 0.439 (inactive). In addition, the z-score in assay [17] is -2.3; in [20], 2.64 (inactive).

As for `Cc1ccc(F)cc1S(=O)(=O)N[C@@H]1CCN(Cc2ccc(Br)cc2)C1`, the composite z-score is 0.694 in assay [1]; 0.122 in [3]; -0.0424 in assay [4]; 0.276 in assay [5]; -0.593 in assay [6]; -0.386 in [7]. Moreover, the composite z-score is -0.811 in [8]; 0.743 in [9]; -0.862 in assay [10]; -0.325 in assay [11]; -0.464 in assay [12]; -0.408 in [13]. Moreover, the composite z-score stood at 0.79 in assay [14]; 0.639 in assay [15]; 0.677 in [16]; 0.983 in assay [18]; 0.124 in assay [19]. Moreover, the composite Z-score in assay [2] is -0.388 (inactive). Moreover, the results for the z-score in assay [17] and in [20] were 1.47 and -0.457 (inactive), respectively.

In the case of `[N-]=[N+]=Nc1ccccc1C[C@]1(C(=O)O)COC(c2ccc(OCCCO)cc2)=N1`, the composite z-score in assay [1] is 0.638; in assay [3], 0.0116; in assay [4] it was -0.0501; in [5] it was 0.856; in assay [6], 0.143; in assay [7], -0.165. Further, the composite z-score in [8] was -0.566; in assay [9], -1.31; in assay [10], -0.19; in assay [11], -0.047; in assay [12], -0.914; in [13], 0.0699. In addition, the composite z-score is -1.45 in assay [14]; -0.224 in assay [15]; -0.717 in [16]; -0.843 in [18]; 0.396 in assay [19]. In addition, in [2], the composite Z-score is 0.277 (inactive). Further, the z-score is -0.991 in [17] and -13.9 (active) in assay [20].

Regarding `Cn1cccc1C(O)C1C=CC2C(=O)N(c3ccccc3)C(=O)C2N1Nc1ccccc1` (stereo not given), the composite z-score was determined as 0.857 in assay [1]; 0.346 in assay [3]; 0.2 in assay [4]; 0.805 in assay [5]; 2.37 in [6]; 0.461 in assay [7]. Also, the composite z-score in [8] was determined as 1.3; in assay [9], 0.352; in assay [10], 1.19; in [11], 0.933; in [12], 1.23; in assay [13], 0.848. The composite z-score was determined as 0.954 in assay [14]; 1.29 in [15]; 0.984 in assay [16]; 0.475 in [18]; 0.557 in assay [19]. For the same compound, in [2], the composite Z-score is 0.581 (inactive). Also, the z-score in [17] is 0.569; in [20] it was -0.589 (inactive).

With `CC(C)N1C(=O)C[C@@](C(=O)NC2CC2)(c2ccc([N+](=O)[O-])cc2)[C@H]1c1ccc(CO)cc1`, the composite z-score in [1] was -1.1; in assay [3], -0.339; in assay [4] it was -0.14; in [5], 0.525; in assay [6], 2.95; in assay [7], 0.965. Also, the composite z-score in assay [8] is -0.203; in assay [9], -1.08; in assay [10] it was -0.0039; in [11], 1.7; in assay [12] it was -0.0823; in assay [13], 0.403. The composite z-score in assay [14] is -0.793; in assay [15] it was 0.323; in assay [16] it was 0.362; in assay [18], -1.11; in assay [19], -0.545. Further, in assay [2], the composite Z-score is -0.239 (inactive). For the same compound, the z-score in assay [17] was -0.544; in assay [20], -0.254 (inactive).
